# Measured values as given in PubChem BioAssay (NCATS).
# Calls of active or inactive are those of the source. The call rests on the fitted dose curve; in most records, active means well fitted inhibition curve with a large enough effect; inconclusive means small, poorly fitted or top-dose-only effect; inactive means no such curve, though single readings can be large or run the other way.
# Experiment: qHTS assay for measurement of the activity of small molecule inhibitors on Zika virus induced Caspase-3 activity in human astrocytoma cells (AID 1224859);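 further: plate controls were ZIKV-infected untreated cells for no effect and uninfected cells for full effect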
# Settings: SNB-19 ZIKV-induced caspase-3/7, luminescence, 6 h; series mostly up to 45.7 µM; activity change, negative = inhibition: at the top concentration
# From the text: National Center for Advancing Translational Sciences [NCATS]
# Johns Hopkins University School of Medicine
# Increase in the Caspase-3 activity indicates an activation of apoptosis cell death pathway caused by Zika virus infection in certain types of neuronal cells including human neural progenitor cells (hNPCs), astrocytes, and astrocytoma cell line (SNB-19). This cell-based caspase-3 activity assay measures the increased caspase-3 activity in the astrocytoma cell line (SNB-19) after a 6-hour Zika virus infection with a luminescence readout. A decrease in the luminescence signal in this assay by small molecule treatment indicates an inhibitory effect of that small molecule on the Zika virus induced caspase-3 activity that may correlate with its effect on reduction of Zika virus caused cell death.
# The medium for SNB-19 cells is composed of RPMI 1640 (ATCC, Cat.# 30-2001), 10% fetal bovine serum (FBS) (GE healthcare Life Sciences, Cat.# SH30071.03), and 1% Pen/Strep (Gibco, Cat.# 15140-122). A Caspase-Glo 3/7 assay kit (catalog number G8092; Promega, Madison, WI) was used to detect caspase-3 activity induced by Zika virus infection in human cells. The reagent mixture was reconstituted as described in the protocol from the manufacturer. Polystyrene tissue culture treated and PDL coated white plates were obtained from Greiner Bio-One (Monroe, NC). Cells were seeded in 384- or 1536-well assay plates and cultured at 37 C with 5% CO2 for 16 to 20 hours. The typical cell seeding density in the 1536-well plate assay is 250 cells/well in 3ul medium for SNB-19 cells in tissue culture treated plates. Compounds were added to cells and incubated for one hour before addition of ZIKV solution to cells (2 FFU/cell). After incubation at 37 C with 5% CO2 for 6 hours, the reagent mixture of Caspase-Glo 3/7 assay kit was added to each well, followed by incubation at room temperature for 30 minutes. The luminescence intensity of the assay plates was measured using a ViewLux plate reader (PerkinElmer). Data were normalized by using the cell-containing wells without ZIKV as a negative control (0% induction of caspase 3/7 activity) and wells containing ZIKV infected cells (Caspase-3 activity induced) as a positive control (100% induction of caspase 3 activity). The percentage inhibitions of the increased Caspase-3 activity by small molecule inhibitors were then calculated.
SMILES,outcome,"activity change, negative = inhibition"
Oc1cccc2cccnc12,inactive,–
CNCC(O)c1ccc(O)cc1 (stereo not given),inactive,–
Cc1ccc2c(c1)C1CN(C)CCC1N2 (stereo not given),–,-0.747% [at 20.5 µM] (inactive)
CC(C)(N)Cc1ccc(Cl)cc1,–,1.7% (inactive)
O=c1[nH]c2ccccc2n1C1CCN(CCCC(c2ccc(F)cc2)c2ccc(F)cc2)CC1,inactive,–
CC1OC(C)OC(C)O1 (stereo not given),–,-3.73% (inactive)
CC(C)=CCOc1c2occc2cc2ccc(=O)oc12,inactive,–
CC[N+]1(C)CCCC(OC(=O)C(O)(c2ccccc2)c2ccccc2)C1 (stereo not given),–,0.591% (inactive)
NN=C(N)N,inactive,–
O=c1oc2ccccc2c(O)c1C(CC(O)c1ccc(-c2ccc(Br)cc2)cc1)c1ccccc1 (stereo not given),–,-4.36% (inactive)
O=C1CC[C@@]2(O)[C@H]3Cc4ccc(O)c5c4[C@@]2(CCN3CC2CC2)[C@H]1O5,inactive,–
CC(C)(C)CC(C)(C)c1ccc(O)cc1,inactive,–
C=C1C[C@@H]2[C@H](CC[C@]3(C)C(=O)CC[C@@H]23)[C@@]2(C)C=CC(=O)C=C12,–,16.5% (inactive)
CC1NCCOC1c1ccccc1 (stereo not given),–,-3.04% (inactive)
O=C(O)C(=O)c1cn(Cc2ccccc2)c2ccc(-c3ccc(OC(F)(F)F)cc3)cc12,–,21.1% (inactive)
CN1C[C@H](CNC(=O)OCc2ccccc2)C[C@@H]2c3cccc4c3c(cn4C)C[C@H]21,inactive,–
O=C1NCN(c2ccccc2)C12CCN(CC1COc3ccccc3O1)CC2 (stereo not given),inactive,–
Cc1ncc(CNC(=O)N(CCCl)N=O)c(N)n1,inactive,–
c1ccc2c(c1)OCC(C1=NCCN1)O2 (stereo not given),inactive,–
CCCC1CCCCN1 (stereo not given),–,-4.94% (inactive)

SMILES,outcome,"activity change, negative = inhibition"
C#CCOC(C(=O)OCCN(C)C)(c1ccccc1)c1ccccc1,–,1.68% (inactive)
C[C@]12CCC(=O)C(O)=C1CC[C@@H]1[C@@H]2CC[C@]2(C)C(=O)CC[C@@H]12,inactive,–
CCOP(=S)(OCC)Oc1cc(C)nc(C(C)C)n1,–,0.105% (inactive)
CC[N+](CC)(CC)CC,inactive,–
N#CC(C#N)=Cc1ccc(O)c(O)c1,inactive,–
CC[C@@H](CO)NC(=O)[C@@H]1C=C2c3cccc4[nH]cc(c34)C[C@H]2N(C)C1,inactive,–
CC(=O)Nc1cc([As](=O)(O)O)ccc1O,–,-2.83% (inactive)
C[C@]12CC[C@H]3[C@@H](CCC4=CC(=O)CC[C@@H]43)[C@@H]1CC[C@@H]2OC(=O)CCc1ccccc1,–,-13.2% (inactive)
CCN(CC)C(=O)N[C@@H]1C=C2c3cccc4[nH]cc(c34)C[C@@H]2N(C)C1,–,-2.95% (inactive)
CCC(C(N)=O)N1CCCC1=O (stereo not given),–,2.59% (inactive)
COc1ccc(C(CN(C)C)C2(O)CCCCC2)cc1 (stereo not given),inactive,–
O=c1[nH]c2ccccc2n1CCCN1CCC(n2c(=O)[nH]c3cc(Cl)ccc32)CC1,inactive,–
CN(C)[C@@H]1C(=O)C(C(N)=O)=C(O)[C@@]2(O)C(=O)C3=C(O)c4c(O)cccc4[C@@](C)(O)[C@H]3C[C@@H]12,inactive,–
COc1ccc(Cc2nccc3cc(OC)c(OC)cc23)cc1OC,inactive,–
Fc1ccc(C(OCCN2CCN(CCCc3ccccc3)CC2)c2ccc(F)cc2)cc1,inactive,–
CCC1(C2=NCCN2)Cc2ccccc2O1 (stereo not given),inactive,–
Cc1cccc(C)c1NC1=NCCCS1,inactive,–
COc1ccccc1N1CCNCC1,inactive,–
CC(=O)[C@H]1CC[C@H]2[C@@H]3CC[C@H]4C[C@](C)(O)CC[C@]4(C)[C@H]3CC[C@]12C,inactive,–
O=C(NC(O)C(Cl)(Cl)Cl)NC(O)C(Cl)(Cl)Cl (stereo not given),–,-5.51% (inactive)
